In PubChem BioAssay AID449762 (Southern Research Specialized Biocontainment Screening …, 2010):
In all, about 330,000 compounds went through this assay and about 1,900 (0.58%) were called active. Roughly 4% stayed inconclusive and do not appear here. No stated cut-off is given here; in the data, inconclusive means inhibition above about 70% without an active follow-up result; inactive means below that. Not all results are given here. Results with a measured potency or affinity are listed apart.

Test: M. tuberculosis growth inhibition, HTS (AID 449762);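 further: bacterial growth assessed after seven days of incubation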
Conditions: M. tuberculosis H37Rv growth inhibition, 7H9 media; at 25 µM; active compounds read high

Structure (SMILES) | inhibition
Cc1nn(-c2ccccc2)c2[nH]c(=O)c(CNCc3ccc4c(c3)OCO4)cc12 | -4.36% (inactive)
CC(C)(C)c1nn(-c2ccccc2)c2[nH]c(=O)c(CNc3ccc4c(c3)OCCO4)cc12 | 52.8% (inactive)
Cc1ccccc1NC(=O)C1CCN(S(=O)(=O)c2cccc3nonc23)CC1 | 4.17% (inactive)
CCC[C@@H]1C[C@@H](C(=O)N[C@H]([C@@H](C)O)[C@H]2O[C@H](SC)[C@H](O)[C@@H](O)C2O)N(C)C1 (stereo partly drawn) | 59.1% (inactive)
Cc1ccc(NC(=O)[C@@H](CC(C)C)NC(=O)[C@@H]2Cc3ccccc3CN2)cc1 | 2.07% (inactive)
CCOC(=O)C(C)Sc1ccc2nnc(CCNS(=O)(=O)c3ccc(C)cc3)n2n1 (stereo not drawn) | 1.94% (inactive)
Cc1cc(C(F)(F)F)cc(NNC(=O)NC(=O)c2ccccc2Cl)n1 | 10.6% (inactive)
COC(CNS(=O)(=O)c1ccc(S(=O)(=O)NC2CC2)cc1)OC | 1.93% (inactive)
Cc1ccc(S(=O)(=O)NNC(=O)Nc2ccc(Cl)cc2)cc1 | 0.2% (inactive)
COc1cc(SC)ccc1C(=O)NCCOc1ccc(Cl)cc1 | 64.9% (inactive)
O=C(Nc1ccc(N2CCN(C(=O)c3ccco3)CC2)cc1)c1ccccc1 | 2.03% (inactive)
O=C(Nc1ccc(N2CCN(C(=O)c3ccco3)CC2)cc1)c1ccco1 | -1.95% (inactive)
NC(=O)CC(NC(=O)Cc1ccc(Br)cc1)c1ccc(NCc2ccccn2)c([N+](=O)[O-])c1 (stereo not drawn) | 3.35% (inactive)
O=C(CN1C(=O)S/C(=C/c2cc(Br)cs2)C1=O)N1CCOCC1 | 5.49% (inactive)
COCCNC(=O)c1ccccc1NC(=O)CCSc1ccccc1 | -2.26% (inactive)
CCC1CCCCN1Cc1nc2c(c(=O)n(C)c(=O)n2C)n1CCC(C)C (stereo not drawn) | -0.27% (inactive)
COc1ccc(-c2c(-c3cccc(C)c3)oc3ccc(-c4ccc5c(c4)OCO5)cc23)cn1 | -1.67% (inactive)
Cc1cccc(-c2oc3ccccc3c2-c2ccc3c(c2)OCO3)c1 | 52.4% (inactive)
Cc1c(Cl)c([N+](=O)[O-])nn1CCCC(=O)Nc1ccc(Cl)cc1Cl | 5.86% (inactive)
CC1=NOC(=O)/C1=C\c1ccc(-c2ccc(Br)cc2C(=O)O)o1 | -4.04% (inactive)
CC1=NOC(=O)/C1=C\c1ccc(-c2cccc(Cl)c2)o1 | 60.5% (inactive)
Cc1c(NC(=S)Nc2cccc(Cl)c2)c(=O)n(-c2ccccc2)n1C | 7% (inactive)
Cc1cccc(NC(=O)CN2CCN(C(=O)COc3cccc(Br)c3)CC2)c1C | 1.13% (inactive)
CCOC(=O)c1sc(SCC(=O)Nc2ccc(N(C)C)cc2)nc1N | 1.23% (inactive)

Structure (SMILES) | inhibition
CCOC(=O)c1sc(NCCNc2nc(C)c(C(=O)OCC)s2)nc1C | -6.54% (inactive)
COc1ccc(NC(=O)CSc2nc(N)c(C(=O)Nc3ccc(N(C)C)cc3)s2)cc1 | 15.8% (inactive)
CCOC(=O)CSc1nnc(N)s1 | -0.59% (inactive)
COc1cccc(CN(C)CC(=O)Nc2c(C)cccc2C(C)C)c1 | 1.22% (inactive)
O=C(c1csc2ccccc12)N1CCN(c2ccc(Cl)c(Cl)c2)CC1 | 2.65% (inactive)
NC(CS(=O)O)C(=O)O (stereo not drawn) | 5.82% (inactive)
N[C@@H](Cc1ccc(N(CCCl)CCCl)cc1)C(=O)O | -2.59% (inactive)
N[C@@H](Cc1cc(I)c(O)c(I)c1)C(=O)O | -4.28% (inactive)
N[C@@H](Cc1cc(Br)c(O)c(Br)c1)C(=O)O | 1.75% (inactive)
Cc1ccc(C(=O)NCC(=O)OCC(=O)c2ccc(Cl)s2)cc1 | 13.4% (inactive)
O=C(NC1CCSc2ccccc21)c1cc(S(=O)(=O)N2CCOCC2)ccc1F (stereo not drawn) | -1.41% (inactive)
O=C(NC1CC1)c1cc(=O)c2ccccc2o1 | -13.4% (inactive)
COc1cc2c(cc1Cl)C(=O)C(F)(c1ccccc1)C(=O)N2 (stereo not drawn) | -6.77% (inactive)
Cc1nnc(SCc2ccc(C(=O)Nc3cc(Cl)ccc3C)cc2)s1 | -1.77% (inactive)
COc1ccc(OC)c(NC(=O)c2ccc(CSc3nnc(C)s3)cc2)c1 | 49.4% (inactive)
CCOc1ccc(NC(=O)CSc2nnc(COc3c(C)cccc3C)o2)cc1 | -12.7% (inactive)
COc1cc(NC(=O)Cc2ccccc2)c(C(=O)O)cc1OC | 5.42% (inactive)
COc1ccc(-n2nnnc2CNC(=O)C(=O)c2c[nH]c3ccccc23)cc1 | 1.52% (inactive)
COc1ccc(-c2c(-c3ccccc3OC)sc3ccccc23)cc1OC | 11.5% (inactive)
CCOC(=O)Cc1cn(C(=O)OC(C)(C)C)c2ccccc12 | -4.41% (inactive)
CC(=O)c1ccc(NC(=O)CNCc2cccs2)cc1 | -3.9% (inactive)
Cc1ccc(NC(=O)CNCc2cccs2)c(Br)c1 | 1% (inactive)
CSCCC(NC(=O)c1ccco1)C(=O)NC1CCC(C)CC1 (stereo not drawn) | -5.12% (inactive)
O=S(=O)(c1ccc2c(c1)OCCO2)C1CCC(S(=O)(=O)c2c(F)cccc2F)CC1 (stereo not drawn) | -1.16% (inactive)

Structure (SMILES) | inhibition
CC[n+]1c(/C=C/N(C)c2ccccc2)oc2ccc(Cl)cc21 | -7.91% (inactive)
CC[n+]1c(/C=C/N(C)c2ccccc2)oc2ccc(F)cc21 | -7.16% (inactive)
COC(=O)c1ccc(NC(=O)CSc2nnc(C)n2CC2CCCO2)cc1 (stereo not drawn) | -1.12% (inactive)
CC(OC(=O)c1cccc(NS(C)(=O)=O)c1)C(=O)Nc1ccc2c(c1)OCO2 (stereo not drawn) | -1.53% (inactive)
Cc1nn(-c2ccccc2)c(C)c1/C=N/NC(=O)c1cc(O)cc(O)c1 | 0.86% (inactive)
Cc1cc(C(=O)N/N=C/c2c(C)nn(-c3ccccc3)c2C)n[nH]1 | -1.35% (inactive)
Cc1ccc(-n2c(SCC(=O)N/N=C/c3c(C)nn(-c4ccccc4)c3C)nc3ccccc3c2=O)cc1 | 12% (inactive)
Cc1ccc(/C=N/NC(=O)CSc2nc3ccccc3c(=O)n2-c2ccccc2C)s1 | 6.56% (inactive)
CCCCNC(=O)CSc1nnc(Cc2ccc(Cl)c(Cl)c2)c(=O)[nH]1 | 4.24% (inactive)
O=c1ccc(=O)n2n1CC(O)C2 | 1.79% (inactive)
Cc1cc(Cl)c(S(=O)(=O)Nc2ccc(S(=O)(=O)N3CCOCC3)cc2)cc1OCC(N)=O | 5.99% (inactive)
CC(C)Cn1c(N)c(C(=O)COC(=O)Cc2cccc(C(F)(F)F)c2)c(=O)n(C)c1=O | 3% (inactive)
CCOC(=O)N/N=C(C)/C=C/c1ccccc1 | -3.41% (inactive)
Cc1ccc(OCC(=O)NCc2cccnc2)cc1 | -0.13% (inactive)
CC1CCN(C(=O)c2ccc(CSc3nc4ccncc4n3Cc3ccc(F)cc3)cc2)CC1 | -5.51% (inactive)
CCCOc1ccc(CC(=O)NCC2(c3ccccc3)CCOCC2)cc1OC | 5.05% (inactive)
Cc1ccc(N(CC(=O)NC2CCCC2)C(=O)CCC(=O)Nc2nccs2)cc1C | -7.45% (inactive)
O=C(CN1CCC(n2nnc3ccccc32)CC1)NCc1cccs1 | -0.03% (inactive)
C=CCNC(=O)CN1CCC(n2nnc3cc(C(F)(F)F)ccc32)CC1 | -4.99% (inactive)
O=C(CN1C(=O)/C(=C/c2ccccc2)SC1=S)NC1C=CS(=O)(=O)C1 (stereo not drawn) | 2.53% (inactive)
COc1cccc(C2C3=C(N=c4s/c(=C\c5ccccc5O)c(=O)n42)c2ccccc2CC3)c1OC (stereo not drawn) | 4.34% (inactive)
COc1cccc(C2C3=C(N=c4s/c(=C\c5ccc(O)cc5)c(=O)n42)c2ccccc2CC3)c1OC (stereo not drawn) | 65.1% (inactive)
COc1ccccc1NC(=O)c1ccccc1C(=O)N(C)Cc1ccccc1 | -2.3% (inactive)
Cc1cc(C)nc(SCC(=O)O)n1 | 0.26% (inactive)

Structure (SMILES) | inhibition
O=C(c1ccc2nc[nH]c2c1)N1CCc2ccccc2C1 | -3.52% (inactive)
Cc1ccc(NC(=O)CN(C)C(=O)Cn2ncc(Cl)c(Cl)c2=O)cc1 | 28.7% (inactive)
CCC(=O)Nc1ccc(C(=O)Cn2ncc(Cl)c(Cl)c2=O)cc1 | -3.99% (inactive)
COc1ccc(CCC(=O)NCCCNC(=O)CCc2ccc(OC)cc2)cc1 | 8.41% (inactive)
CCCCc1cc(=O)oc2cc(C)cc(OC(C)C(=O)NC(Cc3c[nH]c4ccc(O)cc34)C(=O)O)c12 (stereo not drawn) | -11.4% (inactive)
O=C(COC(=O)c1ccccc1Br)Nc1ccc(F)cc1 | 45.4% (inactive)
O=C(Nc1ccc(F)cc1)c1cccc(NC(=O)C2C3CC4OC(=O)C2C4C3)c1 (stereo not drawn) | -6.31% (inactive)
O=C1CC(/C=C/c2ccncc2)=Nc2ccccc2N1 | -0.65% (inactive)
O=C1CC(/C=C/c2ccccc2)=Nc2ccccc2N1 | -1.18% (inactive)
CCCCNS(=O)(=O)c1ccc(NC(=O)Cc2ccc(OC)cc2)cc1 | -0.2% (inactive)
O=C(NCCCN1CCOCC1)c1cc(S(=O)(=O)N2CCOCC2)ccc1Cl | -0.79% (inactive)
Cc1cc(-n2c(C)c3c(C)nnc(C)c3c2C)ccc1N | -1.53% (inactive)
Cc1ccc(-n2c(C)c3c(C)nnc(C)c3c2C)cc1C | 39.9% (inactive)
COc1cc(NS(C)(=O)=O)c(OC)cc1NC(=O)c1ccccc1 | -13.2% (inactive)
N#Cc1cccc2c1-c1ccccc1/C2=N/NC(N)=S | 11.6% (inactive)
NC(=O)N/N=C1\c2ccccc2-c2c(C(N)=O)cccc21 | -8.45% (inactive)
COc1cccc(C(=O)NCC2CCCN2S(=O)(=O)c2cccs2)c1 (stereo not drawn) | -3.52% (inactive)
CNC(=S)n1cnc(N)n1 | -9.24% (inactive)
CCOC(=O)CNC(=S)n1ncnc1N | -5.34% (inactive)
CCc1nc2nc(C)c(NS(=O)(=O)c3ccc(Br)s3)c(=O)n2[nH]1 | -4.89% (inactive)
CCC1CCCCN1C(=O)c1ccc2c(c1)C(=O)N(c1ccc(C)cc1)C2=O (stereo not drawn) | 7.37% (inactive)
